# Screening data from PubChem BioAssay.
# CYP2C19 act = cytochrome P450 2C19 (human) activation; P33261; recombinant CYP2C19, luciferin-H EGE luminescence; hits give high values; 0 = fully inhibited enzyme, 1 = untreated enzyme; activation factor at 5 µM; 96,000 tested, under 10 active; AID 1025;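 active = activation factor of at least 2 at 5 µM in the primary screen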;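 note: 0 = wells with 2.5 mM tranylcypromine and 1 = vehicle-only wells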
# Cav32 inh = human Cav3.2 channel inhibition, primary screen; AID 449739; B-score at 10 µM; Cav3.2-expressing cells, Fluo-4 calcium fluorescence FDSS; hits give low values; O95180; 100,000 tested, 4% active;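 active = single-dose well whose peak fluorescence ratio is a statistical outlier from its plate by either plate-standardised score or position-corrected B-score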
# CYP2C19 inh = human CYP2C19 inhibition. P33261. CYP2C19 Supersomes, luciferin-H EGE luminescence, 30 min. inhibition, % at 5 µM. 96,000 tested, 21% active. AID 778;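 active = CYP2C19 inhibition above a set limit at 5 µM in the primary screen, cut at about 50% in these data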;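 note: plate controls were negative control wells for no effect and 2.5 mM tranylcypromine positive control for full effect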
# CYP2C9 act = increases human cytochrome P450 2C9 activity | P11712 | recombinant CYP2C9, luciferin-H conversion, luminescence; hits give high values; factor 1 = untreated enzyme, 0 = blocked | activation factor at 5 µM | 96,000 tested, 1.4% active;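 active = activation factor of 2 or more for CYP2C9 at a 5 µM dose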;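 note: 0 = sulfaphenazole-blocked wells and 1 = vehicle-only wells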
# Target sequence (P11712 whole entry, looked up): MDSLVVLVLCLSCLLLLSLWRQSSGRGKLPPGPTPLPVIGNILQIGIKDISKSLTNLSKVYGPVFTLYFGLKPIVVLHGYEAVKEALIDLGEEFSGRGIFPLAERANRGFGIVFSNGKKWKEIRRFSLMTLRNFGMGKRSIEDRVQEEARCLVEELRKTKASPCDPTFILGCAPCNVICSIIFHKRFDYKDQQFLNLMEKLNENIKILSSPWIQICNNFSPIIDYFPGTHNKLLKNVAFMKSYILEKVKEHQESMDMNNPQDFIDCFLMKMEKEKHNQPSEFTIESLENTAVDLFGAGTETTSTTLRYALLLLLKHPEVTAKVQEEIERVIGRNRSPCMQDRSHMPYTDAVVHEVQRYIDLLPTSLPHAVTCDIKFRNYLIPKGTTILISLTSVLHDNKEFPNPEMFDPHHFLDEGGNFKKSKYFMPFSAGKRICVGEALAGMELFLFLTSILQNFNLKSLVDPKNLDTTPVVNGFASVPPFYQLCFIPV
# CYP2C9 inhib = human CYP2C9 inhibition. inhibition, % at 5 µM. AID 777. 96,000 tested, 20% active. CYP2C9 Supersomes, luciferin-H conversion, luminescence. P11712;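 active = blocking of liver enzyme CYP2C9 beyond about 50% at 5 µM, limit read from the data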
# Starred values were filed as active, the others as inactive; . = no result shown. Most compounds without a hit are left out; they make up all but 27% or so of the library.
SMILES,CYP2C19 act,Cav32 inh,CYP2C19 inh,CYP2C9 act,CYP2C9 inhib
COc1ccc(CNC(=O)c2cc3c(=O)n4ccccc4nc3n(Cc3cccnc3)c2=N)cc1,1,-0.002,4,1,5
COc1ccc(CNc2ccccc2SC)cc1OC,0.2,-2.1,83*,0.5,49
COc1ccc(C=Nc2cccc3c(=O)[nH][nH]c(=O)c23)c2ccccc12,0.6,0.68,42,0.2,79*
CC(=O)N(C)C1(c2nnnn2CCOC(=O)Nc2ccc(Cl)cc2)CCCCC1,0.1,0.043,93*,0.5,48
CC(C)(C)OC(=O)NCCCC1=CC2=CC(=O)C(C)(OC(=O)c3ccc(Cl)nc3)C(=O)C2=CO1 (stereo unspecified),.,0.077,.,.,.
Cn1c(CNc2ccccn2)c(C#N)c2ccccc21,0.2,.,75*,0.9,11
CC(NC(=O)c1ccc(CS(=O)(=O)Cc2ccccc2F)o1)c1ccc2c(c1)OCCO2 (stereo unspecified),.,0.0019,.,.,.
CCOC(=O)CCCNS(=O)(=O)c1c(C)ccc2nsnc12,.,0.86,.,.,.
Cc1cc(=O)oc2cc(OCC(O)CN3CCc4ccccc4C3)ccc12 (stereo unspecified),0.4,0.92,65*,0,100*
Cc1cc(C)cc(SCc2noc(C(=O)NCCCN3CCOCC3)c2C(=O)NCCCN2CCOCC2)c1,.,0.37,.,.,.
O=c1cc(N2CCN(Cc3ccccc3)CC2)[nH]c(=O)n1Cc1ccc(F)cc1,1,-1.4,-3,0.8,16
O=C(NC1CCCCCC1)C1CCN(S(=O)(=O)c2ccc(F)cc2)CC1,1,-0.36,4,1,-3
O=C1CC(C(=O)N2CCOCC2)C2(CCCCC2)O1 (stereo unspecified),0.7,0.044,26,1.2,-24
COc1ccc(OC)c(C2C(C#N)=C(N)Oc3c2c(C)nn3-c2cccc(Cl)c2)c1 (stereo unspecified),0.2,0.096,83*,0,98*
Cc1ccc(S(=O)(=O)N2CCCCC2)cc1C(=O)Nc1ccc(N2CCOCC2)cc1,0.9,1.4,8,1,5
O=C(CCCN1C(=O)c2ccccc2C1=O)Nc1sc2c(c1C(=O)NCc1ccco1)CCC2,0.4,-1.7,65*,0,96*
CC1=C(C(=O)NC2CCCC(C)C2C)C2(CCCCC2)OC1=O (stereo unspecified),0.8,-3.4,18,0.9,10
COC(=O)c1ccc(NC(=O)CSc2n[nH]c(-c3ccncc3)n2)cc1,0.6,0.94,40,0.1,95*
CC(C)(Oc1ccc(Br)cc1)C(=O)N1CCc2ccccc21,0.8,-0.3,21,0.8,18
COc1ccc(-c2cn3c(C)c(C(=O)N4CCN(c5ccc(F)cc5)CC4)sc3n2)cc1,1,.,-2,1,-4
Cc1ccc(S(=O)(=O)NC(C)C(c2cccs2)N2CCOCC2)cc1 (stereo unspecified),.,0.056,.,.,.
CC(C)OCCCNC(=O)C1CCN(S(=O)(=O)N2CCCCC2)CC1,1,1.2,-1,1,-3
O=C(CSc1nccn1-c1cccc(Cl)c1)Nc1ccc2c(c1)OCCO2,0.3,-3.7*,66*,0.3,66*
COc1cc(S(=O)(=O)N2CCCCCC2)c(OC)cc1Br,0,-2.4,96*,0.3,75*
COc1cccc(CNC(=O)CN(C)S(=O)(=O)c2cnc[nH]2)c1,0,0.08,99*,0.2,79*
SMILES,CYP2C19 act,Cav32 inh,CYP2C19 inh,CYP2C9 act,CYP2C9 inhib
N#Cc1c(-c2cccs2)cc(C2CC2)nc1SCC(N)=O,0.4,-0.037,59*,0.9,13
Cc1ccc2nc(-c3ccccc3Cl)cc(C(=O)Nc3cc(C)on3)c2c1,0.2,-2,82*,0,99*
CC(C)CCNC(=O)COc1ccc2c3c(c(=O)oc2c1)CCC3,1.1,0.028,-5,0.8,24
CCc1ccccc1NC(=O)CC(O)(C(=O)OC)C(F)(F)F (stereo unspecified),0.5,0.46,48,0.8,23
COc1cccc(C(=O)N(Cc2ccc3c(c2)OCO3)Cc2nc3ccccc3c(=O)[nH]2)c1,0.3,-0.056,74*,0.2,81*
COc1ccc2c(=O)c3c(=O)n(Cc4ccco4)c(C(C)C)nc3oc2c1,.,0.82,.,.,.
CCOc1c2ccc(C(=O)NCc3ccccc3OC)cc2nn1CC,1,0.94,2,1.1,-12
CCCc1nc2oc3c(N4CCNCC4)ncnc3c2c2c1CCCC2,0.9,.,9,0.9,9
O=C(NCc1cn(-c2ccccc2)nc1-c1ccccc1)c1cc([N+](=O)[O-])cc([N+](=O)[O-])c1,0.7,.,31,0.3,67*
Cc1cc(C)cc(Oc2ccc(N)cc2)c1,0.2,-0.94,82*,1.8,-77
COCC(C)NC(C(=O)Nc1ccc(C)c(Cl)c1)c1ccccc1 (stereo unspecified),0.1,.,86*,0.1,86*
COc1ccc(NC(=O)CN2CCN(c3nc(-c4cccc(OC)c4)cs3)CC2)cc1,.,-1.2,.,.,.
O=c1[nH]c(-c2ccccc2O)nc2c1CCCC2,0.9,0.18,6,0.8,18
CCC1SC2=NC(C)=C(C(=O)OC)C(c3ccc(C(=O)OC)cc3)N2C1=O (stereo unspecified),0.1,0.12,93*,0.5,49
O=C(CCS(=O)(=O)Cc1ccc(Cl)cc1)NCCCN1CCOCC1,0.5,-0.021,45,1,-3
Cc1cccc(NC(=O)C2CCN(S(=O)(=O)c3cccc4nsnc34)CC2)n1,0.6,0.022,41,1,4
Cc1ccc(NC(=O)CCn2nc(C)cc2C)cc1,0.3,1.5,74*,1.1,-14
CCN(CC)CCn1nc(C)nc1-c1ccccc1O,0.1,0.2,88*,0.9,13
CC(C)(C)OC(=O)NNC1CC(=O)N(c2ccccc2F)C1=O (stereo unspecified),0.9,0.17,7,1,5
COc1ccc(CCC(=O)Nc2ccc3c(c2)OCCO3)cc1,0.9,0.22,6,0.7,32
COc1ccc(C(=O)N2CCCC(c3ccccc3)C2)cc1 (stereo unspecified),0,-0.86,95*,1.2,-24
Cn1c(=O)n(C)c2cc(S(=O)(=O)Nc3ccccc3O)ccc21,0.2,1.1,83*,0.4,59*
COc1ccc(OC)c(S(=O)(=O)Nc2cccc(C(C)=O)c2)c1,0,-0.17,98*,0.3,66*
COc1cc(SC)ccc1C(=O)OC1CCOC1=O (stereo unspecified),0.6,0.36,35,1,-2
O=C(Nc1cc(C(F)(F)F)ccc1N1CCOCC1)c1ccccc1,0.4,-1.7,64*,0.9,11
CCOC(=O)c1ccccc1NC(=O)CN(c1ccccc1OC)S(C)(=O)=O,0.5,-0.47,49,0.5,50
CCN(CC(=O)N1CCOCC1)S(=O)(=O)c1ccc(C)cc1,0.6,0.077,37,1.5,-53
